HEK293 tox: kills HEK 293 cells | HEK 293 viability, ATP luminescence (CellTiter-Glo), 48-72 h | hit rate 6.6% among 94,000 | Potency, µM (series often up to 115 µM), inactives show top-dose activity change, negative = cytotoxicity, usual class: inhibitors; also: nearly all actives have a fitted effect of over 60% in size
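Pintool-delivered compounds were incubated with HEK 293 cells (250 cells/well) at 37 degree Celsius for 48 or 72 hr. ATP-dependent luminescence (CellTiter-Glo) then reported remaining viable cells.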
FLuc inh: inhibitors of firefly (Photinus pyralis) luciferase; Potency, µM (series often up to 115 µM), most hits filed as inhibitors; hit rate 2.5% among 76,000; purified P. pyralis luciferase, luminescence, biochemical; P08659; also: nearly all actives have a fitted effect of over 65% in size
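Cell-free enzyme assay, 10nM P. pyralis luciferase, luciferin and ATP each at 10uM. Inhibition profiled over a 6-point titration, read as luminescence.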
hNpr1 antagonist: blocks ANP-stimulated signaling of human Npr1 receptor | HEK293 hNpr1 GloSensor cGMP, ANP-stimulated luminescence | hit rate 1.6% among 76,000 | Potency, µM (titrated, usually from 46.3 µM), without a hit: at the top dose activity change, negative = inhibition, usual class: inhibitors | P16066 | AID 1347048; calls by dose curve; also: nearly all actives have a fitted effect of over 60% in size
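Compound pre-incubated 30 min at room temperature on GloSensor-loaded HEK293 cells stably carrying hNpr1 and the pGS-40F cGMP biosensor. Stimulation uses hNppA at 0.1 nM final; luminescence is taken at baseline and 20 min post-agonist.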
NIH3T3 tox: cytotoxic compounds in NIH 3T3 cells; NIH 3T3 viability, CellTiter-Glo ATP luminescence, 48-72 h; hit rate 4.3% among 94,000; Potency, µM (top dose mostly 96.7 µM), without a hit: at the top dose activity change, negative = cytotoxicity, actives largely listed as inhibitors; AID 1345082; also: nearly all actives have a fitted effect of over 55% in size
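Cytotoxicity is measured as loss of cellular ATP: NIH 3T3 cells (400/well) are exposed to compound for 48 or 72 hr at 37 °C, then CellTiter-Glo luminescence is imaged after 10 min at room temperature.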
Active calls of the source: *; i = inactive; ? = inconclusive; . = no result given; [ ] = dose if it differs, or a comment. Shown are actives, neighbours in structure and some others; about 11% of the full set was active somewhere. Unless noted, calls follow the shape of the dose curve; as a rule, active = well fitted curve in the direction sought with a large enough effect; inconclusive = small, poorly fitted or top-dose-only effect, or another doubt; inactive = no such curve, though single readings can be large; an effect the other way counts as inactive or inconclusive. % is scaled to controls: 0 for no effect and ±100 for the full control effect; potency is read from the fitted curve at half-maximal effect.

SMILES	HEK293 tox	FLuc inh	hNpr1 antagonist	NIH3T3 tox
CCCN(C)c1nccnc1OC1CCN(C(=O)C2CC2)C1 (stereo not drawn)	-23%	40µM*	-2%	?
CS(=O)(=O)N1CCC(OC2CCN(C(=O)Nc3cccc(Cl)c3)CC2)CC1	?	i	1%	?
Cc1ccc(-c2ccc(CCC(=O)N[C@@H]3CCOC[C@H]3OCC(=O)O)o2)cc1	-11%	25µM*	-2%	-1%
CC1=C[C@@H](CN2CCN(c3cnccn3)CC2)[C@H](C(C)C)C[C@H]1Cc1nnc(-c2ccc([N+](=O)[O-])cc2)o1	?	i	1%	?
Cc1nc(N2CCC(NC(=O)c3ccccc3F)CC2)cc(C(F)(F)F)n1	-2%	i	-12%	-8%
c1ccc2sc([C@H]3CCN(C4CCC4)C3)nc2c1	?	1.6µM*	22µM*	-13%[230 µM]
Cc1noc2c(-c3cccnc3NCc3cnccn3)cc(-c3ccccc3)nc12	?	i	2%[70.6 µM]	-11%[138 µM]
O=C1COc2ccc(OCC3CC3)nc2CN1Cc1ccc(C(F)(F)F)cc1	79µM*	i	-9%[70.6 µM]	79µM*
COc1cccc(CC(=O)N2CC(C(=O)N(C)C)C3(CCOCC3)C2)c1 (stereo not drawn)	-3%	i	-6%	-6%
Cc1ccc(S(=O)(=O)NCCn2c(C)cnc2C2CCC2)cc1F	?	i	-12%	-19%
Clc1ccccc1Cc1nc(-c2ccc(OC3CCNC3)cc2)no1 (stereo not drawn)	18µM*	?	8%	13µM*
CN(C)c1cccc(-c2cc(-c3cn[nH]c3)c3cncn3c2)c1	?	?	-12%[70.6 µM]	14µM*
O=C(C[C@@H]1CCNC[C@@H]1Cc1cc(-c2ccccc2)on1)N1CCc2ccccc2C1	40µM*	i	-11%[70.6 µM]	32µM*
O=C(CCc1cccnc1)N1CC(COc2ccccc2)C2(C1)CN(c1ccccc1)C2 (stereo not drawn)	89µM*	i	-1%[70.6 µM]	?
COc1ccc(-c2cnc(NC(=O)Cc3ccccc3)c3c2CCO3)cn1	-24%[172 µM]	i	-4%[70.6 µM]	?
O=C1CC(c2ccccc2)N(C(=O)c2ccoc2)CCCCCN1 (stereo not drawn)	i	i	7%	i
Cc1nc2cccnc2n1CC1CCCN(S(=O)(=O)c2cccc(F)c2)C1 (stereo not drawn)	35µM*	i	-18%	?
CC(C)(C)C(=O)N1CCN(Cc2ccccc2-c2cccnc2)CC1	100µM*	.	.	-29%[138 µM]
Cc1csc(Nc2ccc3c(n2)CN(C)C(=O)CO3)n1	18µM*	i	1%[70.6 µM]	32µM*
COc1ccccc1C(O)c1nc(Nc2ccc(C(C)C)cc2)n[nH]1 (stereo not drawn)	100µM*	i	-11%[70.6 µM]	?
O[C@H]1[C@H](NCc2ccc(Cl)cc2)[C@@H](c2ccc(N3CCOCC3)nc2)C[C@H]1O	-16%[172 µM]	i	-3%[70.6 µM]	-22%[138 µM]
CNC(=O)[C@@H]1C[C@@H](N)CN1C(=O)c1ccc(OC)c(OC)c1OC	-6%	i	-6%	-13%
Cc1noc(-c2nc(-c3ccc4c(c3)OCO4)no2)n1	-15%	?	1%	-5%
COc1cccc(C(O)c2nc(C(=O)Nc3ccc(OC)c(OC)c3)c(C)o2)c1 (stereo not drawn)	?	25µM*	3%[70.6 µM]	-24%[138 µM]
O=C(NC1CCCC1)NC1CCCN(c2ccc3nnc(-c4ccccc4)n3n2)C1 (stereo not drawn)	-16%	.	.	-18%
SMILES	HEK293 tox	FLuc inh	hNpr1 antagonist	NIH3T3 tox
COCCN1CCCCCC(O)c2cc(C(=O)N3CCN(c4ccccc4OC)CC3)ccc21 (stereo not drawn)	?	i	1%	?
CCCCn1c(=O)c(C(=O)NCC2CC2)nc2cccnc21	-24%[172 µM]	.	.	?
COc1ccc(C(=O)N2CCC3(CC2)CC(C(C)C)=NO3)cc1	-19%[172 µM]	i	-7%[70.6 µM]	100µM*
COc1ccccc1-c1cccc(CN2CCCC(C(=O)N3CCCCC3)C2)c1 (stereo not drawn)	79µM*	.	.	?
COc1cc(CNC(=O)C2CCCN(c3cnn(C)c(=O)c3)C2)cc(OC)c1 (stereo not drawn)	-6%	i	-11%	-16%
COc1cccc(CN2CCCC(C(=O)NCc3ccncc3)CCNC(=O)CC2)c1 (stereo not drawn)	1%	i	6%	-25%
C[S+](=O)([O-])c1ccc(-c2nccc3c(=O)cc(-c4ccncc4)oc23)cc1	?	i	-6%[70.6 µM]	32µM*
COc1ccc(Nc2ccnc(N3CCCC(C(=O)N4CCN(C(C)=O)CC4)C3)n2)cc1 (stereo not drawn)	-14%	.	.	?
CN(C)c1cc(=O)c2ccnc(-c3ccccc3F)c2o1	?	i	3%[70.6 µM]	45µM*
Cc1nc(-c2ccc(F)cc2)n(CC(=O)Nc2cc(C(F)(F)F)ccc2Cl)c(=O)c1CCO	32µM*	i	5%	?
O=C(Nc1ccccc1)N1CCC(Oc2ccccc2-c2nc(-c3ccccc3)no2)C1 (stereo not drawn)	25µM*	?	0%	32µM*
CC(=O)Nc1ccc(S(=O)(=O)N[C@H]2CO[C@H]3[C@@H]2OC[C@@H]3Nc2nccc(C(C)(C)C)n2)cc1	?	?	16µM*	?
O=C(NC1CCN(c2cc(-c3ccc(Cl)cc3)[nH]n2)C1)c1ccc2[nH]ccc2c1 (stereo not drawn)	?	?	-24%	40µM*
CCCNC(=O)N1CCCCCC1CN1CCC(C)CC1 (stereo not drawn)	-26%	.	.	-20%
COc1ccccc1Nc1ccnc(N2CCC(N[S+](=O)([O-])c3ccccc3)CC2)n1	32µM*	.	.	32µM*
Cc1ccc(-n2c(C3CCN(C(=O)Cc4ccc(Cl)cc4)CC3)n[nH]c2=O)cc1	-1%	i	0%	45µM*
CCCc1nc(C)cc(N2CCC3(CC2)C(C(=O)O)CC(=O)N3C)n1 (stereo not drawn)	0%	i	-6%	i
CC1(C)[C@H](Cc2cc(CN3CCN(c4ccccc4)CC3)on2)C[C@@H]1NCC1CC1	89µM*	i	2%[70.6 µM]	?
Cc1nn(-c2ccccc2)c2c1C(C1CC1)N(C1CCN(C(=O)NC(C)C)C1)C2=O (stereo not drawn)	-3%	.	.	-20%
CC1=C[C@@H](CNCc2ccccc2O)[C@H](C(C)C)C[C@H]1Cc1nc2c(C)cccc2[nH]1	?	i	?	?
O=C1c2c(nc(COc3cccc(Cl)c3)n2Cc2ccccc2)NCCN1CCOc1ccccc1	?	i	-17%	18µM*
COCc1cn(C[C@H]2C[C@@H](NCc3nccs3)[C@H](O)[C@@H]2O)nn1	i	i	0%	3%
COc1ccccc1CC(=O)N1CCC(n2cc(-c3nc(C)no3)nn2)CC1	-7%	i	15%	-26%
CN(C)c1nccnc1OC1CCN(C(=O)c2ccn[nH]2)C1 (stereo not drawn)	0%	25µM*	-7%	i
O=C(NCc1ccccc1F)c1ccc2nc(-c3cccnc3Cl)oc2c1	100µM*	.	.	?
O=C1NCCCCCCN(C(=O)c2cccnc2)[C@H]2C[C@H](C(=O)N3CCc4ccccc4C3)C[C@@H]12	-2%	i	1%	28µM*
O=C(Nc1ncc(-c2cccc(F)c2)c2c1OCC2)c1ccncc1	-26%[172 µM]	i	4%[70.6 µM]	?

Source: PubChem BioAssay
